Conditions in all cases: mRNA level, 48 h; actives raise or lower the signal
Read-out in test [1]: Early growth response protein 1 (EGR1) transcription factor, EGR1 (gene 1958)
Briefly: LTEA_HepaRG_EGR1: Life Technologies and Expression Analysis (LTEA) Assay for Early growth response protein 1 (EGR1) transcription factor using HepaRG (AID 2283490). Summed up:
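Differentiated HepaRG cells in serum-free induction medium exposed 48 hours, duplicate, to 8 half-log concentrations up to 100 uM in 0.5% DMSO. EGR1 mRNA measured by TaqMan qRT-PCR, normalized to ACTB, GAPDH, POLR2A; bidirectional fit versus DMSO.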

Read-out in test [2]: Ezrin (EZR), EZR (gene 7430)
Briefly: LTEA_HepaRG_EZR: Life Technologies and Expression Analysis (LTEA) Assay for Ezrin (EZR) using HepaRG (AID 2283491). A digest of the protocol:
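EZR transcript levels came from Fluidigm qRT-PCR and were normalized to three housekeeping genes after 48 h chemical exposure of HepaRG cells. Dosing used an 8-point half-log series with a 100 uM top concentration in 0.5% DMSO, tested in duplicate; both directions were fitted versus vehicle.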

Read-out in test [3]: Cytochrome P450 3A7 (Homo sapiens) (UniProt P24462)
Briefly: LTEA_HepaRG_CYP3A7: Life Technologies and Expression Analysis (LTEA) Assay for CYP3A7 using HepaRG (AID 2283492). Summed up:
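CYP3A7 transcript levels were read by TaqMan qRT-PCR on Fluidigm arrays after 48 h chemical exposure of human HepaRG cells, with housekeeping-gene normalisation. Eight half-log concentrations up to 100 uM in 0.5% DMSO were tested in duplicate.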

Read-out in another test: CYP3A5 (gene 1577)
As to the kind of experiment: LTEA_HepaRG_CYP3A5: Life Technologies and Expression Analysis (LTEA) Assay for CYP3A5 using HepaRG (AID 2283493). A digest of the protocol:
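mRNA induction or loss of CYP3A5 assessed in HepaRG after 48 h dosing, 100 uM top concentration, duplicate wells; TaqMan qRT-PCR with ACTB, GAPDH, POLR2A normalization; 0.5% DMSO as negative control.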

Read-out in test [4]: Cytochrome P450 4A22 (Homo sapiens) (UniProt Q5TCH4)
As to the kind of experiment: LTEA_HepaRG_CYP4A22: Life Technologies and Expression Analysis (LTEA) Assay for Cytochrome P450 4A22 (CYP4A22) using HepaRG (AID 2283495). Summed up:
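HepaRG, 48 h post-plating -> serum-free induction medium; dosed 48 h, duplicate, 8 conc. (100 uM top, half-log), 0.5% DMSO. Readout: CYP4A22 mRNA by qRT-PCR, ACTB/GAPDH/POLR2A normalization; gain/loss fit relative to DMSO.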

Read-out in test [5]: Cytochrome P450 7A1 (Homo sapiens) (UniProt P22680)
Briefly: LTEA_HepaRG_CYP7A1: Life Technologies and Expression Analysis (LTEA) Assay for Cytochrome P450 7A1 (CYP7A1) using HepaRG (AID 2283496). A digest of the protocol:
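Gene expression endpoint in human HepaRG liver cells treated for 48 h with test chemicals (up to 100 uM, 0.5% DMSO). Values come from bidirectional concentration-response fitting versus DMSO.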

Read-out in test [6]: Glutathione S-Transferase (GSTA2), GSTA2 (gene 2939)
As to the kind of experiment: LTEA_HepaRG_GSTA2: Life Technologies and Expression Analysis (LTEA) Assay for Glutathione S-Transferase (GSTA2) using HepaRG (AID 2283497). Summed up: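 Differentiated human HepaRG cells were exposed in duplicate for 48 h in serum-free induction medium, 8 points from 100 uM top in half-log steps, 0.5% DMSO. GSTA2 mRNA was measured by TaqMan qRT-PCR, normalized to ACTB, GAPDH and POLR2A; bidirectional fit versus DMSO.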

Read-out in test [7]: Glutamate-cysteine ligase catalytic (GCLC), GCLC (gene 2729)
Briefly: LTEA_HepaRG_GCLC: Life Technologies and Expression Analysis (LTEA) Assay for Glutamate-cysteine ligase catalytic (GCLC) using HepaRG (AID 2283498). Summed up: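 Differentiated HepaRG cells exposed 48 h in serum-free induction medium, eight-point half-log series topping at 100 uM in 0.5% DMSO, duplicates. GCLC mRNA by qRT-PCR normalized to ACTB, GAPDH and POLR2A, fitted bidirectionally versus DMSO.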

Read-out in test [8]: growth arrest and DNA damage 45 (GADD45G), GADD45G (gene 10912)
As to the kind of experiment: LTEA_HepaRG_GADD45G: Life Technologies and Expression Analysis (LTEA) Assay for growth arrest and DNA damage 45 (GADD45G) using HepaRG (AID 2283499). A digest of the protocol: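 HepaRG, 48 h exposure, top 100 uM, half-log 8-point series, 0.5% DMSO vehicle, duplicates. Readout: GADD45G transcript by qRT-PCR (Fluidigm array), housekeeping-normalised (ACTB/GAPDH/POLR2A). Bidirectional curve fit vs DMSO baseline.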

Read-out in test [9]: Heat shock 70 kDa protein 1 (HSPA1A), gene 3303
As to the kind of experiment: LTEA_HepaRG_HSPA1A: Life Technologies and Expression Analysis (LTEA) Assay for Heat shock 70 kDa protein 1 (HSPA1A) using HepaRG (AID 2283502). A digest of the protocol:
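HSPA1A induction in human HepaRG liver cells is measured after 48 h of chemical treatment (100 uM maximum, 0.5% DMSO vehicle). Expression comes from qRT-PCR normalized to endogenous controls.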

Read-out in test [10]: 3-Hydroxy-3-Methylglutaryl-CoA Synthase 2 (HMGCS2), HMGCS2 (gene 3158)
Briefly: LTEA_HepaRG_HMGCS2: Life Technologies and Expression Analysis (LTEA) Assay for 3-Hydroxy-3-Methylglutaryl-CoA Synthase 2 (HMGCS2) using HepaRG (AID 2283504). Summed up:
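qRT-PCR read-out of HMGCS2 transcript, normalised to three housekeeping genes, in HepaRG cells after 48 h chemical exposure. Eight-point curves from 100 uM, half-log dilutions, 0.5% DMSO vehicle; gain or loss fitted relative to DMSO baseline.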

Read-out in the next test: HGF (gene 3082)
As to the kind of experiment: LTEA_HepaRG_HGF: Life Technologies and Expression Analysis (LTEA) Assay for Hepatocyte Growth Facto (HGF) using HepaRG (AID 2283505). Summed up:
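HepaRG, 48 h dosing, 8-pt half-log series from 100 uM in 0.5% DMSO, duplicates. Readout: TaqMan qRT-PCR of HGF mRNA, housekeeping-normalized; bidirectional curve fit vs DMSO baseline.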

Read-out in test [11]: Insulin Like Growth Factor 1 (IGF1), IGF1 (gene 3479)
Briefly: LTEA_HepaRG_IGF1: Life Technologies and Expression Analysis (LTEA) Assay for Insulin Like Growth Factor 1 (IGF1) using HepaRG (AID 2283506). A digest of the protocol: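 Using human HepaRG liver cells, IGF1 transcript induction or suppression is measured 48 h after dosing across eight concentrations capped at 100 uM. Values derive from bidirectional concentration-response fitting with DMSO as baseline.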

Read-out in test [12]: Intercellular Adhesion Molecule 1 (ICAM1), ICAM1 (gene 3383)
Briefly: LTEA_HepaRG_ICAM1: Life Technologies and Expression Analysis (LTEA) Assay for Intercellular Adhesion Molecule 1 (ICAM1) using HepaRG (AID 2283507). A digest of the protocol:
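HepaRG, 48 h exposure, 8-pt half-log series from 100 uM, 0.5% DMSO vehicle, duplicates. Readout: TaqMan qRT-PCR mRNA, housekeeping-normalized (ACTB/GAPDH/POLR2A). Bidirectional curve fit vs DMSO baseline.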

Read-out in test [13]: Insulin-like growth factor-binding protein 1 (IGFBP1), IGFBP1 (gene 3484)
Briefly: LTEA_HepaRG_IGFBP1: Life Technologies and Expression Analysis (LTEA) Assay for Insulin-like growth factor-binding protein 1 (IGFBP1) using HepaRG (AID 2283508). Summed up: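 qRT-PCR mRNA read-out (TaqMan, Fluidigm array), normalised to three housekeeping genes; HepaRG cells, 48 h exposure, 8-pt half-log series from 100 uM, 0.5% DMSO vehicle; bidirectional curve fit vs DMSO baseline.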

Read-out in test [14]: Interleukin 6 (IL6), IL6 (gene 3569)
Briefly: LTEA_HepaRG_IL6: Life Technologies and Expression Analysis (LTEA) Assay for Interleukin 6 (IL6) using HepaRG (AID 2283509). Summed up:
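HepaRG cells exposed in duplicate for 48 h to eight half-log concentrations, top 100 uM, in 0.5% DMSO serum-free induction medium. mRNA measured by qRT-PCR, normalized to ACTB, GAPDH and POLR2A. Bidirectional fit versus DMSO.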

Read-out in test [15]: Glutamate-cysteine ligase regulatory (GCLM), GCLM (gene 2730)
As to the kind of experiment: LTEA_HepaRG_GCLM: Life Technologies and Expression Analysis (LTEA) Assay for Glutamate-cysteine ligase regulatory (GCLM) using HepaRG (AID 2283500). A digest of the protocol:
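Human liver HepaRG cultures receive test chemicals for 48 hours at up to 100 uM in 0.5% DMSO. GCLM expression is measured by qRT-PCR and analysed for increases or decreases against vehicle.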

Read-out in test [16]: Glutathione S-transferase M3 (GSTM3), GSTM3 (gene 2947)
Briefly: LTEA_HepaRG_GSTM3: Life Technologies and Expression Analysis (LTEA) Assay for Glutathione S-transferase M3 (GSTM3) using HepaRG (AID 2283501). A digest of the protocol: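 qRT-PCR read-out of GSTM3 transcript, normalized to three housekeeping genes, from human HepaRG cells after 48 h chemical exposure. Eight-point half-log series, top 100 uM, 0.5% DMSO vehicle; gain or loss fitted relative to DMSO baseline.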

Read-out in test [17]: Hypoxia-inducible factor 1-alpha (Homo sapiens) (UniProt Q16665)
Briefly: LTEA_HepaRG_HIF1A: Life Technologies and Expression Analysis (LTEA) Assay for Hypoxia-inducible factor 1 (HIF1A) Trancription factor using HepaRG (AID 2283503). A digest of the protocol: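 HepaRG, 48 h exposure, 8-pt half-log series from 100 uM, 0.5% DMSO vehicle, duplicates. Readout: HIF1A transcript by qRT-PCR (Fluidigm array), housekeeping-normalised. Bidirectional curve fit vs DMSO baseline.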

Active and inactive are the calls of the source. Rule for the calls: active = hit-call score of the fitted dose curve at least 0.9, where 1 is the maximum; inactive = score below 0.9.

Usually AC50 stands for the concentration at which the activity in the assay is half-maximal.

Chain of Hypoxia-inducible factor 1-alpha (Homo sapiens) (Q16665 whole entry, looked up): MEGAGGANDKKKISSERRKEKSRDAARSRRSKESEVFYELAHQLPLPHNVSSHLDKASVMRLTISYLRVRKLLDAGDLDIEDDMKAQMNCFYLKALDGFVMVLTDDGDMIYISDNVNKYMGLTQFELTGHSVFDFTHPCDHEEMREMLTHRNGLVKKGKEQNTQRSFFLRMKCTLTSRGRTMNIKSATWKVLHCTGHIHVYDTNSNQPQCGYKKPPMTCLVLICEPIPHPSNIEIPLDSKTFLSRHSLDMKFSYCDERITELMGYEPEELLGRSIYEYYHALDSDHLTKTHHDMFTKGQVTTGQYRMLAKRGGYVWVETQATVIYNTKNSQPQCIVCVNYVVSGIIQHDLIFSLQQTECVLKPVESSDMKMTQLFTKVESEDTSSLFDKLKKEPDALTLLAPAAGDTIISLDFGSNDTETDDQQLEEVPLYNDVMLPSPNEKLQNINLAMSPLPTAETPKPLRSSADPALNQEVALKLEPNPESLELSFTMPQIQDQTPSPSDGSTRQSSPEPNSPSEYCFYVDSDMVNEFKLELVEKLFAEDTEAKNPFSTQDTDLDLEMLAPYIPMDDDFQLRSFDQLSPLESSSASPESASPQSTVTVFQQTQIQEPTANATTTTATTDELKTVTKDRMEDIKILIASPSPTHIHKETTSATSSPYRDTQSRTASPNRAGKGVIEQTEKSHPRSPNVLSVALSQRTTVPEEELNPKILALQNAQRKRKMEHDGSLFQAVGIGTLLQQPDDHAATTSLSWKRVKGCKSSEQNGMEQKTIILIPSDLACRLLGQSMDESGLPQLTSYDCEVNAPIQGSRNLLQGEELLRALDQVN
Chain of Cytochrome P450 3A7 (Homo sapiens) (P24462 whole entry, looked up): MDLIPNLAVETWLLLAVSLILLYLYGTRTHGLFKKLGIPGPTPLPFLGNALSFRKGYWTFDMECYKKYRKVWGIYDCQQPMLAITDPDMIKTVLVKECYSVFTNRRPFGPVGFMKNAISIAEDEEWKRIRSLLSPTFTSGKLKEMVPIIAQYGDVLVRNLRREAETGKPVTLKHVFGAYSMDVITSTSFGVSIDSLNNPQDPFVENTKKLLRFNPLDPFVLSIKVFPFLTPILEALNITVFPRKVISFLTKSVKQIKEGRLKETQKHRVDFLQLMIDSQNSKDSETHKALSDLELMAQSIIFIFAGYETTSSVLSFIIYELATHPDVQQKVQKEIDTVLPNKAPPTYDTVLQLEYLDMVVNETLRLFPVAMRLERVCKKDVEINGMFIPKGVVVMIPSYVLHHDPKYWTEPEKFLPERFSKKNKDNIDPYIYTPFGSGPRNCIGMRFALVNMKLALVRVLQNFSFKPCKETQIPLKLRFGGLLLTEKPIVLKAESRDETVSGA

Turning to `CN(C)CCCN1c2ccccc2Sc2ccc(Cl)cc21`, the concentration at half-maximal activity (AC50) is 88.2 µM (active) in [1]; 83.7 µM (active) with CYP3A5 (gene 1577); 81.3 µM (active) in test [5]; 86.4 µM (active) in test [6]; 49.7 µM (active) in test [8]; 76.9 µM (active) in test [9]. Further, the half-maximal activity concentration (AC50) in [10] was 68.6 µM (active); in test [11] it was 77.7 µM (active); in [12] it was 77.7 µM (active); in test [13] it was 72.8 µM (active); in test [14], 77 µM (active). In addition, the molecule was classed as inactive (in [2]; in [3]; in test [4]; in test [7]; with HGF (gene 3082)).
Take `CS(=O)(=O)c1ccc([C@@H](C[C@H]2CCC(=O)C2)C(=O)Nc2cnccn2)cc1Cl`: the call in [1], in [2], in test [6], in test [8], in [17] and in test [10] was inactive. The molecule was classed as inactive in test [14]. Moreover, the AC50 is 1.01 µM (active) in [7]; 1.81 µM (active) in test [15]; 17.6 µM (active) in [16]; 13.4 µM (active) in test [9]; 1.71 µM (active) with HGF (gene 3082); 1.48 µM (active) in [12]. Moreover, the half-maximal activity concentration (AC50) in [13] is 2.29 µM (active).
Regarding `O=C1OC(c2ccc(O)cc2)(c2ccc(O)cc2)c2ccccc21`, the outcome in test [1], in [2], in test [4], in [8], in [15] and in test [12] was inactive. Moreover, the molecule was classed as inactive in test [13] and in test [14]. Also, the concentration at half-maximal activity (AC50) with CYP3A5 (gene 1577) is 62.1 µM (active); in test [5], 50 µM (active); in test [6], 78.5 µM (active); in [7] it was 32 µM (active); in [16] it was 50 µM (active); in [9] it was 50 µM (active). In the test with HGF (gene 3082), the AC50 is 79.4 µM (active).
As for `Cn1cnc2c1c(=O)[nH]c(=O)n2C`, the result in test [1], in test [2], in test [6], in test [7], in test [8] and in [9] was inactive. Moreover, the call (in the test with HGF (gene 3082); in test [12]; in test [13]; in test [14]) was inactive.

Values taken from PubChem BioAssay (EPA / NIEHS).
